Inconclusive results are not listed. The source made the active and inactive calls. Unless noted, calls come from the whole dose curve; as a rule, active = well fitted curve in the direction sought with a large enough effect in the repeat runs; inconclusive = weak or mixed curves; inactive = no such curve, though single readings can be large; an effect the other way counts as inactive or inconclusive.
Legend:
[1] = qHTS assay to identify small molecule antagonists of the estrogen receptor alpha (ER-alpha) signaling pathway using the BG1 cell line in the presence of 0.1 nM 17-beta-estradiol - cell viability counter screen (AID 1259241); note: nearly all actives have a fitted effect of over 40% in size; note: potency is the fitted concentration of half-maximal effect
Procedure, shortened: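 Following 5 days in phenol red-free medium with charcoal-stripped serum, VM7Luc4E2 cells received test compounds alongside 0.1 nM 17beta-estradiol (final) at 37C for 22 hr. Live cells were then quantified via protease-substrate fluorescence.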

[2] = qHTS assay to identify small molecule antagonists of the androgen receptor (AR) signaling pathway using the MDA cell line in the presence of 0.5 nM R1881 - cell viability counter screen (AID 1259242); note: nearly all actives have a fitted effect of over 45% in size; note: potency is the fitted concentration of half-maximal effect
Procedure, shortened: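 Human breast carcinoma MDA-kb2 cells, cultured without CO2, receive compounds alongside 0.5 nM (final) R1881 agonist. After 16 hr at 37C, viability is taken as live-cell protease signal.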

[3] = biological target: Estrogen receptor (Homo sapiens) (UniProt P03372); experiment: qHTS assay to identify small molecule antagonists of the estrogen receptor alpha (ER-alpha) signaling pathway using the BG1 cell line in the presence of 0.1 nM 17-beta-estradiol (AID 1259244); note: nearly all actives have a fitted effect of over 50% in size; note: potency is the fitted concentration of half-maximal effect
Procedure, shortened: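 Seeding of stripped-serum-adapted VM7Luc4E2 cells, 24 h attachment, compound transfer, then 0.1 nM final 17beta-estradiol; after 22 h incubation, ONE-Glo reagent and luminescence reading.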

[4] = qHTS assay to identify small molecule HDAC inhibitors (AID 1259364); note: potency is the fitted concentration of half-maximal effect;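 note: wild-type HCT-116 cells with endogenous class I/II HDAC activity; nearly all actives have a fitted effect of over 45% in size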; for activity change, negative = inhibition: top concentration of the series differs between compounds
Procedure, shortened: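 After a 2 hr compound incubation (37C, 5% CO2), HCT-116 cells seeded at 1,500/well the day before received HDAC-Glo reagent; signal read as luminescence after 30 min at room temperature.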

[5] = qHTS assay to identify small molecule HDAC inhibitors - cell viability counter screen (AID 1259365); note: nearly all actives have a fitted effect of over 50% in size; note: potency is the fitted concentration of half-maximal effect; for activity change, negative = cytotoxicity: series mostly up to about 92 µM
Procedure, shortened: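 HCT-116 wild-type, overnight attachment; 2hr drug exposure, 37C; CellTiter-Glo luminescent ATP readout after 30min RT.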

[6] = qHTS assay to identify small molecule agonists of the sonic hedgehog signaling (Shh) pathway - cell viability counter screen (AID 1259366); note: nearly all actives have a fitted effect of over 50% in size; note: potency is the fitted concentration of half-maximal effect
Procedure, shortened: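 Compounds in DMSO were pin-transferred onto 3T3 Gli1-Luc cells that had settled 4hr; plates then stood 24hr at 37C and 5% CO2. One hour before the end, CellTiter-Fluor was added and fluorescence recorded.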

[7] = qHTS assay to identify small molecule antagonists of the sonic hedgehog signaling (Shh) pathway - cell viability counter screen (AID 1259367); note: nearly all actives have a fitted effect of over 55% in size; note: potency is the fitted concentration of half-maximal effect
Procedure, shortened: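 CellTiter-Fluor signal in conditioned medium-stimulated 3T3 Gli1-Luc cells, 23 hr compound exposure, 37C.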

[8] = qHTS assay to identify small molecule agonists of the sonic hedgehog signaling (Shh) pathway (AID 1259368; calls by dose curve;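 note: NIH/3T3-derived 3T3Gli1-Luc cells carrying a stable Gli1-driven firefly luciferase reporter; series mostly up to about 92 µM; nearly all actives have a fitted effect of over 15% in size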)
Procedure, shortened: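 Stable NIH/3T3 Gli1-Luc reporter clone; 24 hr cpd exposure after a 4 hr settling period; luminescence endpoint.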

[9] = biological target: Estrogen receptor beta (Homo sapiens) (UniProt Q92731); experiment: qHTS assay to identify small molecule agonists of the estrogen receptor beta (ER-beta) signaling pathway (AID 1259377; active = well fitted activation curve with a large enough effect in the signal ratio in the repeat runs, not every such curve was filed as active; the % refers to the signal ratio)
Procedure, shortened: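 qHTS in ER-beta-UAS-bla HEK293T cells: 6 hr settling, then 16 hr compound at 37C, then LiveBLAzer substrate 2 h at RT before fluorescence reading.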

[10] = biological target: Estrogen receptor beta (Homo sapiens) (UniProt Q92731); experiment: qHTS assay to identify small molecule antagonists of the estrogen receptor beta (ER-beta) signaling pathway (AID 1259378; active = well fitted inhibition curve with a large enough effect in the signal ratio in the repeat runs, not every such curve was filed as active; the % refers to the signal ratio; note: potency is the fitted concentration of half-maximal effect)
Procedure, shortened: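 Antagonist mode: compounds added to beta-lactamase reporter HEK293T ER-beta-UAS cells stimulated with E2 (1nM final), 16 hr at 37C. LiveBLAzer B/G FRET substrate, 2 hours room temperature, fluorescence read-out.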

[11] = qHTS assay to identify small molecule agonists of the estrogen receptor beta (ER-beta) signaling pathway - cell viability counter screen (AID 1259380); note: nearly all actives have a fitted effect of over 30% in size; note: potency is the fitted concentration of half-maximal effect
Procedure, shortened: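 In this qHTS counter screen, HEK293T cells carrying an ER-beta/UAS beta-lactamase reporter, grown in 2% charcoal-stripped FBS, received compound for 16 hr; ATP-based CellTiter-Glo luminescence was then read after 30 min at room temperature.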

[12] = biological target: Estrogen receptor (Homo sapiens) (UniProt P03372); experiment: qHTS assay to identify small molecule agonists of the estrogen receptor alpha (ER-alpha) signaling pathway in the presence of an antagonist (AID 1259383; calls by dose curve; note: nearly all actives have a fitted effect of over 15% in size; note: potency is the fitted concentration of half-maximal effect; for activation: top concentration of the series differs between compounds)
Procedure, shortened: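 ER-alpha agonism measured under antagonist challenge: 10.0nM ICI-182,780 (final) plus compound, 15 concentrations, 22hr, VM7Luc4E2 ERE-luciferase cells. Read by luminescence.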

[13] = qHTS assay to identify small molecule agonists or antagonists of the thyroid stimulating hormone receptor (TSHR) signaling pathway - wild type cell line counter screen (AID 1259384; calls by dose curve)
Procedure, shortened: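 Counter screen in untransfected Hek293: compounds (15-point titration, triplicate) plus phosphodiesterase inhibitor Ro20-1724 added after 18 h plating; 30 min RT. Intracellular cAMP via competitive d2/cryptate immunoassay, 1 h incubation.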

[14] = biological target: Thyrotropin receptor (Homo sapiens) (UniProt P16473); experiment: qHTS assay to identify small molecule antagonists of the thyroid stimulating hormone receptor (TSHR) signaling pathway (AID 1259385; calls by dose curve; note: nearly all actives have a fitted effect of over 20% in size; note: potency is the fitted concentration of half-maximal effect)
Procedure, shortened: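 Antagonist mode: compound-treated TSHR-expressing HEK293 cells were stimulated with 1.5 ng/mL TSH (final) in presence of Ro20-1724 for 30 min at RT. HTRF cAMP detection after 1 h; each compound tested at 15 concentrations, triplicate.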

[15] = qHTS assay to identify small molecule phospholipidosis (PLD) inducers (AID 1259344; active = well fitted curve in the direction sought with a large enough effect; an effect the other way counts as inactive or inconclusive; note: potency is the fitted concentration of half-maximal effect)
Procedure, shortened: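 Accumulated phospholipid, stained red by LipidTOX during 24 h compound treatment of HepG2 cells at 37 C, is quantified from images as pit number and intensity, normalised per cell using Hoechst-stained nuclei.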

[16] = qHTS assay to identify small molecule antagonists of the sonic hedgehog signaling (Shh) pathway (AID 1259369; calls by dose curve; note: nearly all actives have a fitted effect of over 45% in size; note: potency is the fitted concentration of half-maximal effect)
Procedure, shortened: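 Gli1 transcriptional reporter (firefly Luc) in NIH/3T3 background, conditioned-medium activated. 24hr exposure, luminescence endpoint.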

[17] = qHTS assay to identify small molecule agonists of the androgen receptor (AR) signaling pathway in the presence of an antagonist - cell viability counter screen (AID 1259379); note: nearly all actives have a fitted effect of over 25% in size; note: potency is the fitted concentration of half-maximal effect;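 for activity change, negative = cytotoxicity: MDA-kb2 human breast cancer cells carrying an MMTV luciferase reporter; series mostly up to about 92 µM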
Procedure, shortened: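 Counter screen for cell viability run in parallel with the AR agonist-mode luciferase assay. MDA-kb2 cells were co-treated with nilutamide (3.0uM final) and compounds, then incubated 16 hr at 37C, and CellTiter-Fluor fluorescence was measured.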

[18] = qHTS assay to identify small molecule antagonists of the estrogen receptor beta (ER-beta) signaling pathway - cell viability counter screen (AID 1259382); note: nearly all actives have a fitted effect of over 55% in size; note: potency is the fitted concentration of half-maximal effect;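 for activity change, negative = cytotoxicity: HEK293T cells carrying ER-beta-UAS-bla reporter stimulated with estradiol; series mostly up to about 92 µM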
Procedure, shortened: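 HEK293T ER-beta-UAS-bla, 2% charcoal-stripped FBS; compounds + 1nM E2 16 hr 37C; CellTiter-Glo luminescence, 30 min RT.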

[19] = biological target: Androgen receptor (Homo sapiens) (UniProt P10275); experiment: qHTS assay to identify small molecule agonists of the androgen receptor (AR) signaling pathway in the presence of an antagonist (AID 1259381; calls by dose curve; note: nearly all actives have a fitted effect of over 15% in size)
Procedure, shortened: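 AR antagonist background: nilutamide 3.0uM final. Cell line: MDA-kb2, MMTV-driven luciferase, responsive to both AR and GR. Exposure 16hr, 37C, no CO2; ONE-Glo luminescence.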
% is set by controls: 0 for no effect and ±100 for the full control effect.

Chain of Estrogen receptor (Homo sapiens) (P03372 whole entry, looked up): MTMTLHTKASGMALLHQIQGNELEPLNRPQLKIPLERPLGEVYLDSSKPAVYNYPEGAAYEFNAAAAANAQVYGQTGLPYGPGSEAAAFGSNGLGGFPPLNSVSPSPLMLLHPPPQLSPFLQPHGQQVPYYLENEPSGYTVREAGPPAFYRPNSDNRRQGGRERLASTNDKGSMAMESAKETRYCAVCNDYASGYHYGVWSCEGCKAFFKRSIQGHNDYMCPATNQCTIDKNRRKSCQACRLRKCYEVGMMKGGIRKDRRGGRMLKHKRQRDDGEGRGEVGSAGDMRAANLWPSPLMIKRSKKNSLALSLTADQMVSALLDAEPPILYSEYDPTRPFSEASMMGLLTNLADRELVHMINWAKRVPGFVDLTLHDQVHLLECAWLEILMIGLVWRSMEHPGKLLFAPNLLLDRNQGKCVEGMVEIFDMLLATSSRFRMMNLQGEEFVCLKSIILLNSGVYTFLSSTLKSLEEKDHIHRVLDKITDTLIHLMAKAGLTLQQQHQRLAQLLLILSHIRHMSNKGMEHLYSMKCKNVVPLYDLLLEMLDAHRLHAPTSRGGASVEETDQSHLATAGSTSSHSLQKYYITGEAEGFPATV
Chain of Estrogen receptor beta (Homo sapiens) (Q92731 whole entry, looked up): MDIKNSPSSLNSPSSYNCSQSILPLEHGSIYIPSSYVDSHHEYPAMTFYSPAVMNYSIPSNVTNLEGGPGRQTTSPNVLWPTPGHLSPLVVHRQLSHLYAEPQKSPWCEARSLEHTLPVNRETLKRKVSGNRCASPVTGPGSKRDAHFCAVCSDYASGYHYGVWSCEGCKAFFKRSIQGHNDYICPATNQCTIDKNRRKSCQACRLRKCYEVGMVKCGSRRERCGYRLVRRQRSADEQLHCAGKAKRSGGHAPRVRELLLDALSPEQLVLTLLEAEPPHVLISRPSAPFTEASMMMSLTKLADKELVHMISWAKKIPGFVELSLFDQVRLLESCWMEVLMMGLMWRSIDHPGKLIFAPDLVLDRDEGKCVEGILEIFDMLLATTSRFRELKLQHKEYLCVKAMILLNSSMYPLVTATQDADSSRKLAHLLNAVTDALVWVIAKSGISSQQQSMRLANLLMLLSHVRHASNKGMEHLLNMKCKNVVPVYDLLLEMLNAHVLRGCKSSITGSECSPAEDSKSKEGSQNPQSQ
Chain of Thyrotropin receptor (Homo sapiens) (P16473 whole entry, looked up): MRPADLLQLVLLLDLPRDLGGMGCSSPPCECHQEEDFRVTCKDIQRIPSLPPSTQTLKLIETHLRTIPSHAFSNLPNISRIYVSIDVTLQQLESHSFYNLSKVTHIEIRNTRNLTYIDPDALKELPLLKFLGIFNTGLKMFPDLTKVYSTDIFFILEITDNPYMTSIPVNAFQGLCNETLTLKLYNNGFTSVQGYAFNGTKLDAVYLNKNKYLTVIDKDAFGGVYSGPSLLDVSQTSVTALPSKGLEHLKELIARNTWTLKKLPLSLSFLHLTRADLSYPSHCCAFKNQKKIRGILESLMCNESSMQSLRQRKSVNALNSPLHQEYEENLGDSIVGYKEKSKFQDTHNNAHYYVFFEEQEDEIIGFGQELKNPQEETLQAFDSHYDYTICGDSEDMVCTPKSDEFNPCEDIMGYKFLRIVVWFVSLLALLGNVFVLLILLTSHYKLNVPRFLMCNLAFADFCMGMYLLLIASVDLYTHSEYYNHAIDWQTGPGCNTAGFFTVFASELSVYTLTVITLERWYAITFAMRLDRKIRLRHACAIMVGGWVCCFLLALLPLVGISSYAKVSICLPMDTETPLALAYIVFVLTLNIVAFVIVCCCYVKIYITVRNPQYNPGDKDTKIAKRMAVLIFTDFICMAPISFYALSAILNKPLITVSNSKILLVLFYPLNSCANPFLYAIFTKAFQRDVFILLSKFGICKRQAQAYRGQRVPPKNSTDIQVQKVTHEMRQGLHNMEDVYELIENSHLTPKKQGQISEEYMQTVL
Chain of Androgen receptor (Homo sapiens) (P10275 whole entry, looked up): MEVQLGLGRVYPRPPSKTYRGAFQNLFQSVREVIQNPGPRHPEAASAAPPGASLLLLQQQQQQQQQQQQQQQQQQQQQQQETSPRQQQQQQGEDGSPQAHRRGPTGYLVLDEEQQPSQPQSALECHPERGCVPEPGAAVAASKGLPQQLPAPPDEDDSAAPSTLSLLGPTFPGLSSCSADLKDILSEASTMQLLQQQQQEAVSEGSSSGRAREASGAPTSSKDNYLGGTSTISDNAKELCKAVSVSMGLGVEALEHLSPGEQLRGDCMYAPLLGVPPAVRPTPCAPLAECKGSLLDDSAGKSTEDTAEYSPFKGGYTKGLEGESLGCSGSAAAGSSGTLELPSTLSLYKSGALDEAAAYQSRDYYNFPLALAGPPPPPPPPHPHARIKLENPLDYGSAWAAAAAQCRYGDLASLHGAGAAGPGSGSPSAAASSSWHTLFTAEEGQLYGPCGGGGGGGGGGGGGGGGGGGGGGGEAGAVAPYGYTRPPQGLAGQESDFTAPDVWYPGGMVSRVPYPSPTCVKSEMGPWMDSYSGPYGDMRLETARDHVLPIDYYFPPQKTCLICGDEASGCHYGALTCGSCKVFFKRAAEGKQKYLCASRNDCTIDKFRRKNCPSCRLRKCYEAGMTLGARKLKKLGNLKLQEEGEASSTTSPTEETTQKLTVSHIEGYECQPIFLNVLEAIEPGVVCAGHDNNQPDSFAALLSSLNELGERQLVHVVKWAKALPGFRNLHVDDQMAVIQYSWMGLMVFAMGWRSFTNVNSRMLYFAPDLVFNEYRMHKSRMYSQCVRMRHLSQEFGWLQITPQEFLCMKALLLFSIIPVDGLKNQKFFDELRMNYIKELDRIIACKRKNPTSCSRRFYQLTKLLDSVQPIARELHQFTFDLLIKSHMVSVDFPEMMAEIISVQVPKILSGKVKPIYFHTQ

COCCCC/C(=N\OCCN)c1ccc(C(F)(F)F)cc1
active: Potency [10] 29.8 µM | Potency [11] 13.3 µM | Potency [14] 29.8 µM
inactive: Potency [1] | Potency [2] | Potency [3] | Potency [4] | Potency [5] | Potency [6] | Potency [7] | Potency [8] | Potency [9] | Potency [12] | outcome [13]

CCN1/C(=C/C=C/c2sc3ccccc3[n+]2CC)Sc2ccccc21
inactive: activity change, negative = inhibition [4] -19.9% [at 19 µM] | activity change, negative = cytotoxicity [5] -13.9% [at 19 µM] | activity change [8] -1.72% [at 18.9 µM, stronger effect = higher value] | activity change, negative = inhibition [16] -19% [at 19 µM] | cAMP activity change [13] -0.304% [at 18.9 µM]
active: Potency [1] 2.31 µM | Potency [2] 0.82 µM | Potency [3] 0.58 µM | Potency [15] 22.4 µM | Potency [6] 4.61 µM | Potency [7] 5.17 µM | Potency [17] 1.16 µM | Potency [18] 11.6 µM

CC(C)(C)C(=O)OCOC(=O)[C@@H]1N2C(=O)[C@@H](NC(=O)[C@H](N)c3ccccc3)[C@H]2SC1(C)C
inactive: Potency [1] | Potency [2] | Potency [3] | Potency [15] | Potency [4] | Potency [5] | Potency [6] | Potency [7] | Potency [8] | Potency [16] | Potency [9] | Potency [10] | Potency [17] | Potency [11] | Potency [18] | Potency [12] | outcome [13] | Potency [14]

CCCN(CCC)C(=O)C(CCC(=O)OCCCN1CCN(CCOC(=O)Cc2c(C)n(C(=O)c3ccc(Cl)cc3)c3ccc(OC)cc23)CC1)NC(=O)c1ccccc1 (centres undefined)
inactive: Potency [2] | Potency [3] | Potency [4] | Potency [5] | Potency [8] | Potency [17] | Potency [19] | outcome [13]
active: Potency [1] 13.3 µM | Potency [6] 11.9 µM | Potency [7] 10.6 µM | Potency [16] 9.44 µM | Potency [11] 10.6 µM | Potency [18] 13.3 µM | Potency [12] 11.9 µM

CCCCCCC[N+](CC)(CC)CCCCc1ccc(Cl)cc1
active: Potency [1] 26.6 µM | Potency [2] 6.68 µM | Potency [3] 11.9 µM | Potency [16] 0.168 µM | Potency [17] 5.96 µM | Potency [11] 9.44 µM
inactive: Potency [15] | Potency [4] | Potency [5] | Potency [6] | Potency [7] | Potency [8] | Potency [9] | outcome [13] | Potency [14]

Cc1ccc2oc(CN(Cc3ccccc3)C(=O)Nc3c(F)cc(F)cc3F)c(-c3ccc(Cl)cc3)c2c1
inactive: Potency [1] | Potency [2] | Potency [3] | Potency [4] | Potency [5] | Potency [6] | Potency [7] | Potency [8] | Potency [16] | Potency [9] | Potency [17] | Potency [11] | Potency [18] | Potency [12] | outcome [13] | Potency [14]

O=c1cccccc1O
active: Potency [6] 55.5 µM | Potency [7] 62.3 µM | Potency [16] 24.8 µM
inactive: Potency [1] | Potency [2] | Potency [3] | Potency [4] | Potency [5] | Potency [8] | Potency [9] | Potency [10] | Potency [17] | Potency [12] | outcome [13] | Potency [14]

Clc1ccc2cc3ccccc3cc2c1
inactive: Potency [1] | Potency [2] | Potency [3] | Potency [5] | Potency [6] | Potency [7] | Potency [8] | Potency [16] | Potency [17] | Potency [11] | Potency [19] | Potency [18] | Potency [12]
active: Potency [4] 54.4 µM

CCCCCCCCCCCC[N+](C)(C)CCCCCCCCCCCC
active: Potency [1] 54.5 µM | Potency [2] 27.3 µM | Potency [3] 30.6 µM | Potency [5] 54.5 µM | Potency [6] 24.3 µM | Potency [7] 27.3 µM | Potency [17] 30.6 µM | Potency [11] 21.7 µM | Potency [18] 21.7 µM
inactive: Potency [4] | Potency [8] | Potency [12] | outcome [13] | Potency [14]

CC(=O)SC[C@@H](Cc1ccccc1)C(=O)NCC(=O)OCc1ccccc1
inactive: Potency [1] | Potency [2] | Potency [3] | Potency [15] | Potency [4] | Potency [5] | Potency [6] | Potency [7] | Potency [8] | Potency [16] | Potency [9] | Potency [10] | Potency [17] | Potency [11] | Potency [12] | outcome [13]
active: Potency [14] 23.7 µM

Cc1cc(C2CCCCC2)n(O)c(=O)c1
inactive: Potency [2] | Potency [15] | Potency [4] | Potency [5] | Potency [8] | Potency [11] | Potency [18] | Potency [12] | outcome [13] | Potency [14]
active: Potency [1] 11.9 µM | Potency [3] 6.68 µM | Potency [7] 15 µM | Potency [16] 1.19 µM

CCOC(=O)O[C@H](C)OC(=O)c1ccc2c(c1)cc(C(=O)NC1CCN(C(C)C)CC1)n2Cc1cc(-c2ccc(Cl)s2)on1
active: Potency [1] 64.1 µM | Potency [2] 40.4 µM | Potency [3] 64.1 µM | Potency [5] 50.9 µM | Potency [6] 12.8 µM | Potency [7] 20.3 µM | Potency [16] 9.05 µM | Potency [17] 45.4 µM | Potency [11] 20.3 µM | Potency [18] 22.7 µM | Potency [14] 64.1 µM
inactive: Potency [4] | Potency [8]

CNC(=O)c1ccccc1
inactive: Potency [1] | Potency [2] | Potency [3] | Potency [4] | Potency [5] | Potency [6] | Potency [7] | Potency [8] | Potency [16] | Potency [9] | Potency [17] | Potency [11] | Potency [18] | Potency [12] | outcome [13] | Potency [14]

Reference: PubChem BioAssay (Tox21)
